This is an account of results in PubChem BioAssay AID504465 (National Center for Advancing Translational Sciences (NCATS), 2011).

Out of some 2,100 compounds screened, about 210 (10%) were called active. Another 53% or so got no clear call; they are omitted. This is one part of the list. A number with no mark means an inactive call. Calls come from the whole dose curve; as a rule, active = well fitted inhibition curve with a large enough effect; inconclusive = small, poorly fitted or top-dose-only effect, or effect the other way; inactive = no such curve, though single readings can be large or run the other way.
Potency is the fitted concentration of half-maximal effect.

The assay is described as follows: IN Cell qHTS Assay for Inhibitors of the mTORC1 Signaling Pathway in MEF (Tsc2-/-, p53-/-) Cells: Sytravon.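 For activity, negative = inhibition: plate controls were DMSO wells for no effect and 7.5 nM rapamycin full pathway inhibition for full effect.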 Note: nearly all actives have a fitted effect of over 60% in size. Particulars: phospho-rpS6 immunofluorescence, 24 h; series mostly up to 38.3 µM; activity, negative = inhibition: at the top concentration. Summed up: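 Tsc2-/-, p53-/- MEFs (empty-vector) treated with compound 24 h at 37 degree Celsius, then fixed and stained for phospho-rpS6 Ser235/236 (Alexa-488) plus Hoechst. Reported as % positive cells, thresholds set against 7.5 nM rapamycin and DMSO wells.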
In general terms: In qHTS, concentration-response curves come from the screen itself.
Consider `CC(C)OCCCNC(=O)CCCN1C(=O)CCn2nc(-c3cccn3C)cc21`, for which the “activity, negative = inhibition” value is -0.543%.

Take `CCC1=Nc2cc(C(=O)NC3CCC(C)CC3)ccc2Sc2ccc(C)cc21` (centres undefined): the “activity, negative = inhibition” value is -12%.

Regarding `Cc1cc(-c2ccc(S(=O)(=O)Nc3cc(Cl)ccc3C)s2)on1`, the “activity, negative = inhibition” value was -20%.

For `CSc1ccc(CCNS(=O)(=O)c2cc(-c3cc(C)no3)ccc2C)cc1`, the “activity, negative = inhibition” value was 1.3%.

Regarding `Cc1ccc(OCC(=O)NCC2(N3CCN(C)CC3)CCCCC2)cc1`, the “activity, negative = inhibition” value is -19.1%.

As to `CC1CCN(C(=O)CN2c3ccc(C(C)C)cc3-c3ccccc3S2(=O)=O)CC1`, the “activity, negative = inhibition” value is -27%.

Consider `Cc1ccc(NS(=O)(=O)c2cc(-c3cnc(C4CC4)o3)ccc2C)cc1Cl`, for which the “activity, negative = inhibition” value is -8.33%.

Turning to `O=C(Nc1ccccc1F)c1nc(S(=O)(=O)Cc2ccccc2F)ncc1Cl`, the Potency is 2.33 µM (active).

For `CCn1c(CN2CCOCC2)nc2cc(NC(=O)c3ccccc3[N+](=O)[O-])ccc21`, the “activity, negative = inhibition” value was 2.58%.

On to `COc1cc(NC(=O)Cn2ccc3ccccc3c2=O)cc(OC)c1OC`, for which the “activity, negative = inhibition” value was -20.1%.

As for `Cc1ccc(C(=O)n2nc(C)c(S(=O)(=O)N3CCCCCC3)c2C)cc1`, the “activity, negative = inhibition” value was 0.537%.

On to `CCCN(CCC)CCCNC(=O)c1cc2c(-c3ccc(Cl)cc3)nn(C)c2s1`, for which the Potency was 2.61 µM (active).

With `CCc1ccc(Oc2nc3c(C)cccn3c(=O)c2/C=C(\C#N)c2nc3ccccc3[nH]2)cc1`, the “activity, negative = inhibition” value is -94.3%.

On to `COc1ccc(-c2ccc(CNc3ccc4[nH]c(=O)[nH]c4c3)o2)cc1Cl`, for which the “activity, negative = inhibition” value was -54.9%.

As for `COc1ccccc1NCc1cccn1-c1nnc(N2CCOCC2)s1`, the “activity, negative = inhibition” value is -15%.

For `CCc1nnc(NC(=O)c2nc(S(=O)(=O)Cc3ccc(C)cc3)ncc2Cl)s1`, the Potency was 20.7 µM (active).

For `CCOc1ccc(CCNC(=O)c2cc3c(-c4ccccc4F)nn(C)c3s2)cc1`, the “activity, negative = inhibition” value was 19.4%.

On to `CCSc1ncc(Cl)c(C(=O)Nc2ccc(S(=O)(=O)N3CCCCC3CC)cc2)n1` (centres undefined), for which the “activity, negative = inhibition” value is -7.02%.

As for `Cc1cc(C)c(Nc2ncnc3c2cnn3C)c(C)c1`, the “activity, negative = inhibition” value is 6.25%.

Take `Cc1ccc(NC(=O)N2CC3CCCN3c3ccccc32)cc1Cl` (centres undefined): the “activity, negative = inhibition” value was 1.3%.

In the case of `O=S(=O)(c1ccccc1)c1nc(-c2cccs2)oc1SCc1ccccc1F`, the “activity, negative = inhibition” value is -2.37%.

As for `CCC1(C)CC(=O)c2c(ccc3oc(C(=O)NCc4ccccc4)c(C)c23)O1` (centres undefined), the “activity, negative = inhibition” value is -8.68%.

In the case of `CCOc1cccc(NC(=O)C2CC(=O)N(CC)C(=Nc3ccc(F)cc3)S2)c1` (centres undefined), the “activity, negative = inhibition” value was -11.8%.

As to `O=c1[nH]c(SCc2ccc(Br)cc2)nc2c1CCCC2`, the “activity, negative = inhibition” value was -18.7%.

Consider `COc1ccc(-c2cc(C(F)(F)F)nc(S(C)(=O)=O)n2)cc1`, for which the Potency is 11.7 µM (active).

As to `Cc1nc2scc(C)n2c(=O)c1S(=O)(=O)Nc1ccc(N2CCN(S(C)(=O)=O)CC2)cc1`, the “activity, negative = inhibition” value was 25.4%.

Take `Cc1ccc(Cl)cc1N1CCN(C(=O)c2cnn(-c3ccc(Cl)cc3)c2C2CCNCC2)CC1`: the Potency is 13.1 µM (active).

Consider `CCOc1ccc(C2=C(C(C)=O)Sc3nnc(C)n3N2C(C)=O)cc1`, for which the “activity, negative = inhibition” value was -20.9%.

`CC1C(=O)Nc2ccc(S(=O)(=O)Nc3ccccc3Br)cc2NC1=O` (centres undefined): the “activity, negative = inhibition” value is -11.9%.

Consider `COc1ccc(Cn2c(C(=O)O)c(CNCCc3ccco3)c3ccc(OC)cc32)cc1`, for which the “activity, negative = inhibition” value was -26.7%.

`COc1cc2nc(Nc3ccc(C)c(C)c3)nc(N)c2cc1OC`: the Potency is 4.14 µM (active).

Consider `COC(=O)c1sccc1S(=O)(=O)N(CC(=O)Nc1ccc(C)cc1)c1ccccc1`, for which the “activity, negative = inhibition” value was 0.187%.

In the case of `Cc1ccc2nc3sc(C(=O)Nc4ccc(F)cc4)cc3cc2c1`, the Potency was 2.33 µM (active).

As to `Cc1ccc(NC(=O)c2c(C)oc3ccc(O)c(CN4CCCCC4)c23)c(C)c1`, the “activity, negative = inhibition” value is -4.63%.
